Test results taken from PubChem BioAssay (EPA / NIEHS).
Records with an inconclusive call do not appear. Activity calls are given as the source filed them. Rule for the calls: active = hit-call score of the fitted dose curve at least 0.9, where 1 is the maximum; inconclusive = response in the unintended direction; inactive = score below 0.9.

The molecules below were run against human Vitamin D Receptor (VDR), VDR (gene 7421) (UniProt P11473) (assay: ATG_VDR_TRANS: Attagene TRANS-FACTORIAL HepG2 Assay for human Vitamin D Receptor (VDR) (AID 2283022)).
Outline: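 Fluorescence of labelled reporter cDNA fragments, resolved by capillary electrophoresis, gives mRNA induction after 24 h treatment of HepG2 cells carrying transfected Gal4-fusion reporter units. Activity is fitted in the positive direction with DMSO as baseline.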

human Vitamin D Receptor (VDR), VDR (gene 7421), sequence (P11473 whole entry, looked up, the tested form may be a part): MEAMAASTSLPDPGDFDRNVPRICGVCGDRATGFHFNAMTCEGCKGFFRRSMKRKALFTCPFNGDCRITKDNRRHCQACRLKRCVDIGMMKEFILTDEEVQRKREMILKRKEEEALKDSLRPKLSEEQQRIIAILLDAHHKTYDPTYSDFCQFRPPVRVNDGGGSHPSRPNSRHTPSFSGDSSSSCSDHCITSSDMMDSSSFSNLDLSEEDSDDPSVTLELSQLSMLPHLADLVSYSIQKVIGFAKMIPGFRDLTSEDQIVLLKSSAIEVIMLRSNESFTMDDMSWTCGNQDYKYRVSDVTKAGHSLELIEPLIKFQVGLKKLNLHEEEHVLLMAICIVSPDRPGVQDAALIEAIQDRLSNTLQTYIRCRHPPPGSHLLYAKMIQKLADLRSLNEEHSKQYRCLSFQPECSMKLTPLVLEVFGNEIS

Row | Compound | outcome
1 | C=CC#N | inactive
2 | ClCc1cccnc1 | inactive
3 | CC(=O)c1cc(C(C)(C)C)cc2c1CCC2(C)C | inactive
4 | OCC(O)CCl (stereo unspecified) | inactive
5 | CCC1(c2ccc(N)cc2)CCC(=O)NC1=O (stereo unspecified) | inactive
6 | COc1ccccc1OC | inactive
7 | O=C1C(Cl)=C(Cl)C(=O)c2ccccc21 | inactive
8 | C=CC(=O)N(C)C | inactive
9 | CCc1ccccc1C | inactive
10 | CC(C)c1cccc(C(C)C)c1O | inactive
11 | COc1ccc(C=O)cc1 | inactive
12 | C[C@@H](Oc1ccc(Cl)cc1Cl)C(=O)O | inactive
13 | O=C(O)Cc1ccccc1 | inactive
14 | CC1CN1P(=O)(N1CC1C)N1CC1C (stereo unspecified) | inactive
15 | c1cc[c]([Hg][c]2ccccc2)cc1 | inactive
16 | O=C/C=C/c1ccccc1 | inactive
17 | Clc1nc(Cl)nc(Cl)n1 | inactive
18 | N#CCc1ccc(Cl)cc1 | inactive
19 | ClCc1ccccn1 | inactive
20 | Fc1ccc(C2(Cn3cncn3)OC2c2ccccc2Cl)cc1 (stereo unspecified) | inactive
21 | C[C@H]1O[C@@H](O[C@H]2[C@@H](O)C[C@H](O[C@H]3[C@@H](O)C[C@H](O[C@H]4CC[C@@]5(C)[C@H](CC[C@@H]6[C@@H]5CC[C@]5(C)[C@@H](C7=CC(=O)OC7)CC[C@]65O)C4)O[C@@H]3C)O[C@@H]2C)C[C@H](O)[C@@H]1O | inactive
22 | CCCCOCCOC(C)=O | inactive
23 | COP(=O)(OC)OC | inactive
24 | O=C(CCl)CCl | inactive
25 | Nc1ccc(N=Nc2ccc(-c3ccc(N=Nc4c(S(=O)(=O)O)cc5cc(S(=O)(=O)O)c(N=Nc6ccccc6)c(O)c5c4N)cc3)cc2)c(N)c1 | inactive
26 | CCOC(=O)Nc1cccc(OC(=O)Nc2ccccc2)c1 | inactive
